# Source: PubChem BioAssay AID720517 (National Center for Advancing Translational Sciences (NCATS), 2013)
# Results filed as inconclusive are left out. A number with no mark means an inactive call. Calls of active or inactive are those of the source. Calls come from the whole dose curve; as a rule, active = well fitted activation curve with a large enough effect; inconclusive = small, poorly fitted or top-dose-only effect; inactive = flat fitted curve, though single readings scatter.
# Experiment: qHTS for Inhibitors of Cell Surface uPA Generation: FP59 Counterscreen for Cherry-picked Compounds; for activity (protection from FP59): 0% is about no effect
# Settings: FP59 anthrax toxin cytotoxicity counterscreen, cells; series mostly up to 115 µM; activity (protection from FP59): at the top concentration
# Potency is the fitted concentration of half-maximal effect.
SMILES,activity (protection from FP59) [%],Potency
O=C(c1ccc(NC(=S)NCc2ccc(Cl)cc2)cc1)N1CCCCC1,-0.935,–
Cc1c(NC(=O)C(C)OC(=O)CCC2CCCC2)c(=O)n(-c2ccccc2)n1C (centres undefined),-1.45,–
COc1ccc(-c2csc(NC(C)c3nc4cc(C(=O)NCCCO)ccc4n3Cc3ccc(C)cc3)n2)cc1 (centres undefined),7.96,–
Cc1nc(NC2CCCCC2)c2nnn(Cc3ccccc3Cl)c2n1,3.83,–
O=C(c1ccccn1)C1CCCN(Cc2cn[nH]c2-c2cc3ccccc3o2)C1 (centres undefined),-1.18,–
CCN(CC)CC(=O)Nc1sc2c(c1C(=O)c1ccccc1OC)CCC2,–,16.5 µM (active)
N#Cc1ccccc1Sc1ccccc1C(=O)Nc1ccc(Br)cc1,5.57,–
CCOC(=O)Cc1csc(NC(=O)Nc2cccc(OC)c2)n1,-1.49,–
CCOCCCn1c(SCC(=O)Nc2oc(C)c3c(C)n[nH]c(=O)c23)nc2ccccc2c1=O,-1.53,–
COc1cc(NC(=O)COC(=O)c2cc(S(=O)(=O)N3CCCCC3)ccc2Cl)c(C)cc1[N+](=O)[O-],-1.36,–
O=[N+]([O-])c1ccc(SCc2ccncc2)nc1,-0.905,–
CS(=O)(=O)c1ccc(Cl)c(NC(=O)COC(=O)CNC(=O)c2cccs2)c1,-1.36,–
CC(=O)Nc1ccc(NC(=O)CCCCCN2C(=O)c3ccccc3C2=O)cc1,-1.56,–
CC1(C(=O)OCC(=O)Nc2ccc(Cl)cn2)CC1(Cl)Cl (centres undefined),-0.887,–
COc1ccccc1NC(=O)Cn1ncc2c1-c1ccccc1OC2,-1.3,–
COc1cccc(NC(=O)CSc2nc3ncc(Br)cc3[nH]2)c1,-1.32,–
CCOCCCn1c(SCC(=O)Nc2cc(OC)ccc2OC)nc2ccccc2c1=O,9.94,–
CN(C)c1cccc(C(=O)N(C)C2CCCN(Cc3ccccc3F)C2)c1 (centres undefined),–,52.1 µM (active)
CC(=O)Nc1c2c(nn1-c1cccc(C)c1)CSC2,-1.26,–
COc1ccc(-c2cc(-c3ccccc3)nc3ncnn23)cc1,-1.42,–

SMILES,activity (protection from FP59) [%],Potency
CCOc1ccc(C(=O)NCC(=O)N2CCN(C/C=C/c3ccccc3)CC2)cc1OCC,-1.41,–
CCOC(=O)[C@H]1[C@H]2COc3ccc(Br)cc3[C@@H]2N2C(=O)c3c(C)cc(C)cc3NC(=O)[C@@]12C,1.95,–
COc1ccc(/C(N)=N/OC(=O)Cc2ccccc2OC)cc1,-1.48,–
O=C(CC1(O)C(=O)Nc2ccccc21)c1cccc(Br)c1 (centres undefined),-1.33,–
CCC(=O)N(Cc1cc2ccc(C)cc2[nH]c1=O)c1ccccc1OC,-1.32,–
O=C1OCC/C1=C\c1ccc(O)cc1,-1.59,–
CCC(=O)N1CCC(NC(=O)Nc2ccc(OC(F)(F)F)cc2)CC1,0.228,–
Cc1[nH]c(=O)[nH]c(=O)c1S(=O)(=O)N1CCCc2ccccc21,-1.55,–
Cc1nc(SCc2nc3ccccc3[nH]2)c2oc3cc([N+](=O)[O-])ccc3c2n1,-0.853,–
COc1cc(/C=C(/C#N)C(=O)Nc2ccccc2)ccc1OCc1ccc(C(=O)O)cc1,0.218,–
Cc1ccc(NC(=S)N2CCN(Cc3ccc4c(c3)OCO4)CC2)c(C)c1,-1.41,–
O=C(Cc1ccc(Cl)cc1)NC(=S)Nc1ccccc1O,0.767,–
COc1ccc(C(=O)NC(=S)Nc2ccc(NC(=O)c3ccco3)cc2)cc1[N+](=O)[O-],-1.56,–
Cc1c(C(=O)N(Cc2ccccc2Cl)C2CCS(=O)(=O)C2)oc2ccccc12 (centres undefined),10.7,–
COC(C[C@H](O)[C@H](C)[C@@H](O)COCc1ccccc1)OC,-1.17,–
CC(=O)NC(=S)Nc1ccc([N+](=O)[O-])cc1C,-1.26,–
Oc1ccc(/C=N/Nc2cccc(Cl)n2)c(O)c1,-1.59,–
CC(C)NC(=O)CN1CCC(c2nc3ccccc3[nH]2)CC1,-1.44,–
CCOC(=O)C1CCCN(CC(=O)Nc2ccc(C(=O)Nc3ccccc3OC)cc2)C1 (centres undefined),0.429,–
